From PubChem BioAssay (EPA / NIEHS) come the findings set out here.

Calls of active or inactive are those of the source. How the source made its calls: active means hit-call score of the fitted dose curve at least 0.9, where 1 is the maximum; inactive means score below 0.9.

Details in all cases: mRNA level, 48 h; actives raise or lower the signal
Read-out in experiment [1]: Apoptosis regulator Bcl-2 (Homo sapiens) (UniProt P10415)
Briefly: LTEA_HepaRG_BCL2: Life Technologies and Expression Analysis (LTEA) Assay for Bcl-2 gene using HepaRG (AID 2283475). The method, boiled down:
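Plated human HepaRG cells are exposed to test chemicals for 48 h across eight concentrations from 100 uM downward in half-log steps (0.5% DMSO). BCL2 expression is then measured by qRT-PCR with housekeeping normalisation and fitted bidirectionally against vehicle.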

Read-out in experiment [2]: Bcl-2 (BID) gene, BID (gene 637)
Briefly: LTEA_HepaRG_BID: Life Technologies and Expression Analysis (LTEA) Assay for Bcl-2 (BID) gene using HepaRG (AID 2283476). The method, boiled down:
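Cells are plated, cultured 48 h, switched to serum-free induction medium, then dosed 48 h (100 uM top, half-log steps, 0.5% DMSO). RNA is isolated and BID expression read by qRT-PCR.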

Read-out in another experiment: Caspase-3 (Homo sapiens) (UniProt P42574)
Briefly: LTEA_HepaRG_CASP3: Life Technologies and Expression Analysis (LTEA) Assay for cysteine-aspartic acid protease (CASP3) using HepaRG (AID 2283477). An outline of the steps: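 In HepaRG liver cells dosed for 48 h at up to 100 uM (eight-point, duplicate), CASP3 expression changes are scored by qRT-PCR. Activity is fitted in both directions with 0.5% DMSO as baseline.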

Read-out in experiment [3]: Cytochrome P450 (CYP24A1), CYP24A1 (gene 1591)
Briefly: LTEA_HepaRG_CYP24A1: Life Technologies and Expression Analysis (LTEA) Assay for Cytochrome P450 (CYP24A1) using HepaRG (AID 2283478). The method, boiled down:
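Human liver HepaRG cultures receive each chemical for 48 h across an eight-point half-log series topping at 100 uM in 0.5% DMSO. Induction or suppression of CYP24A1 mRNA is scored relative to vehicle after housekeeping-gene normalization.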

Read-out in experiment [4]: Cytochrome P450 (CYP1A2), CYP1A2 (gene 1544)
Briefly: LTEA_HepaRG_CYP1A2: Life Technologies and Expression Analysis (LTEA) Assay for Cytochrome P450 (CYP1A2) using HepaRG (AID 2283479). The method, boiled down:
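Assesses CYP1A2 mRNA in human HepaRG liver cells after 48 h chemical exposure at up to 100 uM. Values come from qRT-PCR with bidirectional curve fitting relative to DMSO.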

Read-out in experiment [5]: Cytochrome P450 (CYP2B6), CYP2B6 (gene 1555)
Briefly: LTEA_HepaRG_CYP2B6: Life Technologies and Expression Analysis (LTEA) Assay for Cytochrome P450 (CYP2B6) using HepaRG (AID 2283481). The method, boiled down: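 Using 48 h treatment of HepaRG cells in serum-free induction medium, concentrations spanned half-log steps from 100 uM in 0.5% DMSO vehicle. CYP2B6 mRNA induction or loss is scored by qRT-PCR against DMSO.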

Read-out in experiment [6]: Cytochrome P450 2C19 (Homo sapiens) (UniProt P33261)
Briefly: LTEA_HepaRG_CYP2C19: Life Technologies and Expression Analysis (LTEA) Assay for CYP2C19 using HepaRG (AID 2283482). The method, boiled down: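 Human HepaRG liver cells received test chemicals for 48 h (highest 100 uM, half-log dilutions in 0.5% DMSO). CYP2C19 mRNA induction or loss is read by multiplexed qRT-PCR and fitted in both directions versus vehicle.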

Read-out in a further experiment: CYP2C8 (gene 1558)
Briefly: LTEA_HepaRG_CYP2C8: Life Technologies and Expression Analysis (LTEA) Assay for CYP2C8 using HepaRG (AID 2283483). An outline of the steps: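 HepaRG (human liver line), 48 h chemical exposure, 8-pt half-log series from 100 uM, 0.5% DMSO vehicle. Readout: CYP2C8 transcript by qRT-PCR, housekeeping-normalized. Bidirectional fit vs DMSO baseline.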

Read-out in a further experiment: CYP2C9 (gene 1559)
Briefly: LTEA_HepaRG_CYP2C9: Life Technologies and Expression Analysis (LTEA) Assay for CYP2C9 using HepaRG (AID 2283484). An outline of the steps: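 HepaRG, 48 h dosing, 8-pt half-log series, top 100 uM, 0.5% DMSO vehicle. Read-out: CYP2C9 transcript by TaqMan qRT-PCR, housekeeping-normalized (ACTB/GAPDH/POLR2A). Gain or loss fitted vs DMSO baseline.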

Read-out in the next experiment: CYP2E1 (gene 1571)
Briefly: LTEA_HepaRG_CYP2E1: Life Technologies and Expression Analysis (LTEA) Assay for CYP2E1 using HepaRG (AID 2283485). The method, boiled down: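 Readout is qRT-PCR of CYP2E1 mRNA, normalized to three housekeeping genes and fitted bidirectionally against 0.5% DMSO. HepaRG cells were dosed 48 h at eight concentrations, highest 100 uM with half-log dilutions.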

Read-out in a further experiment: CYP4A11 (gene 1579)
Briefly: LTEA_HepaRG_CYP4A11: Life Technologies and Expression Analysis (LTEA) Assay for CYP4A11 using HepaRG (AID 2283486). An outline of the steps: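 Readout is CYP4A11 mRNA induction or suppression (qRT-PCR, ACTB/GAPDH/POLR2A normalization) in human HepaRG cells after 48 h chemical treatment, concentrations to 100 uM in 0.5% DMSO, fitted bidirectionally against vehicle.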

Read-out in experiment [7]: Cytochrome P450 3A4 (Homo sapiens) (UniProt P08684)
Briefly: LTEA_HepaRG_CYP3A4: Life Technologies and Expression Analysis (LTEA) Assay for CYP3A4 using HepaRG (AID 2283487). An outline of the steps:
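HepaRG, 48 h exposure, 8-pt CRC from 100 uM (half-log), 0.5% DMSO, duplicates; serum-free induction medium. Readout: CYP3A4 mRNA, qRT-PCR, ACTB/GAPDH/POLR2A normalization. Bidirectional fit vs DMSO.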

Read-out in experiment [8]: DNA damage-inducible transcript 3 (DDIT3), DDIT3 (gene 1649)
Briefly: LTEA_HepaRG_DDIT3: Life Technologies and Expression Analysis (LTEA) Assay for DNA damage-inducible transcript 3 (DDIT3) using HepaRG (AID 2283488). An outline of the steps:
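Cells are human HepaRG liver cells treated for 48 h with eight half-log concentrations up to 100 uM in 0.5% DMSO. Transcript levels come from qRT-PCR normalized to three housekeeping genes, with activity fitted in both directions relative to vehicle.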

Read-out in experiment [9]: Pro-epidermal growth factor (Homo sapiens) (UniProt P01133)
Briefly: LTEA_HepaRG_EGF: Life Technologies and Expression Analysis (LTEA) Assay for Epidermal growth factor (EGF) using HepaRG (AID 2283489). An outline of the steps: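 EGF expression changes in human HepaRG cells are scored by bidirectional fitting relative to 0.5% DMSO controls. Chemicals are tested at eight half-log concentrations up to 100 uM for 48 h in serum-free induction medium.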

Read-out in experiment [10]: Ezrin (EZR), EZR (gene 7430)
Briefly: LTEA_HepaRG_EZR: Life Technologies and Expression Analysis (LTEA) Assay for Ezrin (EZR) using HepaRG (AID 2283491). An outline of the steps: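 Read-out is EZR transcript level by qRT-PCR, normalized to three housekeeping genes and fitted bidirectionally against the DMSO control. Human HepaRG cells received test chemicals for 48 h at eight half-log concentrations up to 100 uM in 0.5% DMSO.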

Read-out in the next experiment: CYP3A5 (gene 1577)
Briefly: LTEA_HepaRG_CYP3A5: Life Technologies and Expression Analysis (LTEA) Assay for CYP3A5 using HepaRG (AID 2283493). An outline of the steps: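 Human HepaRG hepatic cells receive 48 h chemical treatment at eight concentrations (half-log steps from 100 uM) in 0.5% DMSO. Expression of CYP3A5 is quantified by Fluidigm qRT-PCR and normalized to three reference genes.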

Read-out in experiment [11]: Fatty Acid-Binding Protein 1 (FABP1), FABP1 (gene 2168)
Briefly: LTEA_HepaRG_FABP1: Life Technologies and Expression Analysis (LTEA) Assay for Fatty Acid-Binding Protein 1 (FABP1) using HepaRG (AID 2283494). An outline of the steps: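 qRT-PCR readout of FABP1 transcript (normalized to three housekeeping genes) after 48 h chemical exposure of HepaRG cells; eight concentrations, half-log steps, max 100 uM, 0.5% DMSO vehicle; gain or loss fitted relative to DMSO baseline.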

Read-out in experiment [12]: Early growth response protein 1 (EGR1) transcription factor, EGR1 (gene 1958)
Briefly: LTEA_HepaRG_EGR1: Life Technologies and Expression Analysis (LTEA) Assay for Early growth response protein 1 (EGR1) transcription factor using HepaRG (AID 2283490). An outline of the steps: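 HepaRG, 48 h exposure, 8-pt half-log series from 100 uM, 0.5% DMSO vehicle; EGR1 transcript by TaqMan qRT-PCR (Fluidigm array), housekeeping-normalized; bidirectional fit relative to DMSO baseline.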

Read-out in experiment [13]: Cytochrome P450 3A7 (Homo sapiens) (UniProt P24462)
Briefly: LTEA_HepaRG_CYP3A7: Life Technologies and Expression Analysis (LTEA) Assay for CYP3A7 using HepaRG (AID 2283492). An outline of the steps: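 Cells were thawed, plated, cultured 48 h, then treated for a further 48 h with chemicals (eight-point half-log series from 100 uM, 0.5% DMSO). RNA was isolated and CYP3A7 expression quantified by qRT-PCR normalised to ACTB, GAPDH and POLR2A.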

Cytochrome P450 3A4 (Homo sapiens), sequence (P08684 whole entry, looked up): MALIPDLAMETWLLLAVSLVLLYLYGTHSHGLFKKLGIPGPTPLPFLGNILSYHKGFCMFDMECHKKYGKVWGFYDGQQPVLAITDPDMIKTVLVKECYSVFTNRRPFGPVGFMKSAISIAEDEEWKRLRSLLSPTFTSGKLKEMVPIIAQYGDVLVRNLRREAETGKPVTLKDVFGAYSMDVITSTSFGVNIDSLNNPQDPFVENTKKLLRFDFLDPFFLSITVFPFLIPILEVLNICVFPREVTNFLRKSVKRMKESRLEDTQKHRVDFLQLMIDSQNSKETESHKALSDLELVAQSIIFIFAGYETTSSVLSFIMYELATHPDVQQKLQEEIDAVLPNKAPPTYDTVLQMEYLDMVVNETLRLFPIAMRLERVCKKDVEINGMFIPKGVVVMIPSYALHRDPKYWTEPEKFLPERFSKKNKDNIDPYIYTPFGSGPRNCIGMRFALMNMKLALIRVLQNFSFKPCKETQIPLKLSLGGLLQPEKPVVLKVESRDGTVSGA
Cytochrome P450 2C19 (Homo sapiens), sequence (P33261 whole entry, looked up): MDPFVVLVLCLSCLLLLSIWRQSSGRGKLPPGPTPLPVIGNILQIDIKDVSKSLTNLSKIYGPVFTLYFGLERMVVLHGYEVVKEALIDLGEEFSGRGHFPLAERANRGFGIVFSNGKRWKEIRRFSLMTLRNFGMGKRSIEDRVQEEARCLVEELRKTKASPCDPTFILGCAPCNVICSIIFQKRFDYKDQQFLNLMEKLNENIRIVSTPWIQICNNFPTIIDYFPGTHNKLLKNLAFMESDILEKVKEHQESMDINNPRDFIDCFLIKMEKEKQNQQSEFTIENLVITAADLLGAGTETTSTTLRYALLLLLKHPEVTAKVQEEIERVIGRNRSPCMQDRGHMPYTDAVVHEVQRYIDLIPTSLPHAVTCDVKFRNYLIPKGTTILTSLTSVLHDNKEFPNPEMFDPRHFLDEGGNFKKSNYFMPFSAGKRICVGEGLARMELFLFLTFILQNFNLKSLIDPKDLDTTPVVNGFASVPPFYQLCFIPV
Caspase-3 (Homo sapiens), sequence (P42574 whole entry, looked up): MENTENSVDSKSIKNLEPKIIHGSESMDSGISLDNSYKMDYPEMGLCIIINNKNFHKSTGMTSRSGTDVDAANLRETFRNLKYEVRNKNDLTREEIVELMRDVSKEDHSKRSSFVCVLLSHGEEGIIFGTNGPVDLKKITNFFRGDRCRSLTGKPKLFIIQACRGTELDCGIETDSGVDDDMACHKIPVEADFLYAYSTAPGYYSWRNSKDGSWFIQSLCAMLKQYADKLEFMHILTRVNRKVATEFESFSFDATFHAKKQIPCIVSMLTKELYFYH
Apoptosis regulator Bcl-2 (Homo sapiens), sequence (P10415 whole entry, looked up): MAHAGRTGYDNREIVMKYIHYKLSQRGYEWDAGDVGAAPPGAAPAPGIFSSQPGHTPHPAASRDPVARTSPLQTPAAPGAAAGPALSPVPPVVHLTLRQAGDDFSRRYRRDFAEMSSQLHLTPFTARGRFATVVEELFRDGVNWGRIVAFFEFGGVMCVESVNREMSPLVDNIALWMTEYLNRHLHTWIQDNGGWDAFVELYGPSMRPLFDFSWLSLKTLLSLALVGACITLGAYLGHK
Cytochrome P450 3A7 (Homo sapiens), sequence (P24462 whole entry, looked up): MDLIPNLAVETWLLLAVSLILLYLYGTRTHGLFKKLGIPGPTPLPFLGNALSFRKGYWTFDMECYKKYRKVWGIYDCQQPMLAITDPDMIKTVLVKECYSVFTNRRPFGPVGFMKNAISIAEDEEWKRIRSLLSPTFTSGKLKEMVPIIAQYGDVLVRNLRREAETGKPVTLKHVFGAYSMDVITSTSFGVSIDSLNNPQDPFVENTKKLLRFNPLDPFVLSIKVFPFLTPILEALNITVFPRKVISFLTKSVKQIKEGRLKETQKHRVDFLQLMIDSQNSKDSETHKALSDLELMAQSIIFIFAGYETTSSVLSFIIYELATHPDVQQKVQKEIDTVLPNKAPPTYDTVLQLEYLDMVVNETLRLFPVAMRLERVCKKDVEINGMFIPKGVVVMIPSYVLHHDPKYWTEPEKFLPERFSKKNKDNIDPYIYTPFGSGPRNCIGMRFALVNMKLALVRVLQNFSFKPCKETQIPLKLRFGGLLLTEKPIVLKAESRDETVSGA

Consider `Cc1oc2c(NC(=O)c3c(Cl)cccc3Cl)cccc2c1C(C)(C)O`, for which the AC50 in [1] was 55.3 µM (active); in experiment [4], 12.7 µM (active); in experiment [5], 32.8 µM (active); in experiment [6], 33.5 µM (active); with CYP2C8 (gene 1558) it was 35.8 µM (active); in the experiment with CYP2C9 (gene 1559), 33.8 µM (active). The AC50 with CYP2E1 (gene 1571) was 39.7 µM (active); with CYP4A11 (gene 1579), 24.6 µM (active); in experiment [7] it was 81.9 µM (active); in experiment [8], 33.2 µM (active); in experiment [11] it was 62.1 µM (active). Besides, the compound was classed as inactive (in experiment [2]; with Caspase-3 (Homo sapiens); in experiment [3]; in experiment [9]; in experiment [10]; with CYP3A5 (gene 1577)).
On to `CN1C(=O)CC[C@H]1c1cccnc1`, for which the call (in [1]; in [2]; with Caspase-3 (Homo sapiens); in experiment [5]; in [6]; in the experiment with CYP2C8 (gene 1558)) was inactive. Besides, the result (with CYP2C9 (gene 1559); in the experiment with CYP4A11 (gene 1579); in experiment [7]; in [8]; in experiment [9]; in [12]) was inactive. Besides, the call (in experiment [10]; in [13]; with CYP3A5 (gene 1577); in [11]) was inactive. Besides, the AC50 in [4] was 91.4 µM (active).
Take `CCCCCCCCOc1ccc(C(=O)c2ccccc2)c(O)c1`: the compound was called inactive (in experiment [1]; in experiment [2]; with Caspase-3 (Homo sapiens); in experiment [6]; with CYP2C8 (gene 1558); with CYP2C9 (gene 1559)). Moreover, the result (in the experiment with CYP4A11 (gene 1579); in experiment [7]; in [8]; in experiment [9]; in experiment [12]; in experiment [10]) was inactive. Moreover, the outcome (in the experiment with CYP3A5 (gene 1577); in experiment [11]) was inactive. The AC50 in experiment [4] and in [5] was 50 µM (active) in each case.
